Assay results: article PMC5540273 (PLoS ONE, 2017)

Legend:
Settings in all cases: concentration: 1 μM, replicates: in singlicate; n = 1
SRMS = test system: SRMS
SRPK1 = test system: SRPK1
SRPK2 = test system: SRPK2
SRPK3 = test system: SRPK3
STK16 = test system: STK16
STK33 = test system: STK33
STK35 = test system: STK35
STK36 = test system: STK36
STK39 = test system: STK39
SYK = test system: SYK
SgK110 = test system: SgK110
TAK1 = test system: T1, TAK1
T1 construct: gene MAP3K7

TAOK1 = test system: TAOK1
TAOK2 = test system: TAOK2
TAOK3 = test system: TAOK3
TBK1 = test system: TBK1
TEC = test system: TEC
TESK1 = test system: TESK1
TGFBR1 = test system: TGFBR1
TGFBR2 = test system: TGFBR2
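Further: KINOMEscan kinase panel screen.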

| Structure (SMILES) | %Inh (SRMS) [%] | %Inh (SRPK1) [%] | %Inh (SRPK2) [%] | %Inh (SRPK3) [%] | %Inh (STK16) [%] | %Inh (STK33) [%] | %Inh (STK35) [%] | %Inh (STK36) [%] | %Inh (STK39) [%] | %Inh (SYK) [%] | %Inh (SgK110) [%] | %Inh (TAK1) [%] | %Inh (TAOK1) [%] | %Inh (TAOK2) [%] | %Inh (TAOK3) [%] | %Inh (TBK1) [%] | %Inh (TEC) [%] | %Inh (TESK1) [%] | %Inh (TGFBR1) [%] | %Inh (TGFBR2) [%] |
| --- | --- | --- | --- | --- | --- | --- | --- | --- | --- | --- | --- | --- | --- | --- | --- | --- | --- | --- | --- | --- |
| CCCc1ccc(S(=O)(=O)NC2CCN(c3ccnc(Nc4ccc(OC)cc4)n3)C2)cc1 (stereo not shown) [GSK1379737] | 0 | 28 | 28 | 0 | 1 | 0 | 0 | 15 | 17 | 18 | 0 | 0 | 0 | 0 | 0 | 0 | 0 | 36 | 28 | 0 |
| Cn1cc(-c2ccc3c(c2)CCN3C(=O)Cc2cccc(C(F)(F)F)c2)c2c(N)ncnc21 [GSK2606414] | 0 | 24 | 0 | 100 | 11 | 0 | 0 | 0 | 1 | 0 | 0 | 0 | 4 | 0 | 3 | 9 | 1 | 5 | 0 | 9 |
| FC(F)(F)c1cc(Nc2nccc(-c3c(-c4ccc(Cl)cc4)nn4ncccc34)n2)ccc1Cl [GW829351] | 27 | 0 | 7 | 4 | 0 | 0 | 0 | 21 | 0 | 2 | 23 | 0 | 0 | 2 | 0 | 2 | 0 | 0 | 21 | 0 |
| Clc1cccc(-c2nc(Nc3ccncc3)c3ccccc3n2)c1 [GW873004] | 2 | – | 43 | 0 | 0 | 26 | 0 | 3 | 0 | 33 | 38 | 0 | 0 | 4 | 0 | 11 | 17 | 19 | – | 17 |
| Nc1nccc2scc(-c3ccc4c(c3)CCN4C(=O)Cc3cc(F)ccc3F)c12 [GSK2587663] | 0 | 8 | 0 | 0 | 11 | 0 | 0 | 0 | 6 | 22 | 0 | 0 | 0 | 0 | 0 | 6 | 0 | 18 | 19 | 0 |
| O=C(Nc1ccccc1F)NC1CCN(c2ccnc(Nc3ccc(F)cc3)n2)C1 (stereo not shown) [GSK1379722] | 0 | 0 | 0 | 3 | 0 | 0 | 0 | 0 | 29 | 10 | 0 | 0 | 0 | 0 | 0 | 0 | 6 | 16 | 25 | 0 |
| O=C(Nc1n[nH]c2nc(-c3ccco3)c(Br)cc12)c1ccc(CN2CCCC2)cc1.O=C(O)[C@H](O)[C@@H](O)C(=O)O [SB-742352] | 0 | 2 | 0 | 26 | 0 | 0 | 26 | 54 | 0 | 10 | 50 | 0 | 0 | 0 | 0 | 13 | 0 | 8 | 0 | 0 |
| Nc1n[nH]c2nnc(-c3ccccc3)cc12 [SB-517389] | 0 | 20 | 0 | 1 | 0 | 0 | 0 | 0 | 13 | 5 | 0 | 0 | 0 | 0 | 3 | 6 | 11 | 27 | 0 | 0 |
| N#Cc1ccc(Oc2ccc(Nc3ncnc4cc[nH]c34)cc2Cl)cc1 | 0 | 0 | 0 | 0 | 36 | 27 | 27 | 10 | 15 | 13 | 0 | 7 | 0 | 0 | 0 | 24 | 0 | 5 | 1 | 5 |
| Clc1cc(Nc2ncnc3cc[nH]c23)ccc1OCc1ccccn1 | 0 | 0 | 0 | 19 | 35 | 9 | 0 | 12 | 8 | 8 | 0 | 9 | 0 | 0 | 0 | 4 | 0 | 7 | 15 | 0 |
| CCc1nc(-c2cccc(N(C)S(=O)(=O)c3ccccc3)c2)c(-c2ccnc(Nc3ccc(N4CCN(C(C)=O)CC4)nc3)n2)s1 [GSK1645895] | 19 | 19 | 0 | 0 | 41 | 0 | 0 | 99.4 | 0 | 0 | 0 | 0 | 0 | 0 | 2 | 27 | 7 | 0 | 17 | 0 |
| COC(=O)c1c(-c2ccccc2)c2cc(Cl)ccc2c(=O)n1Cc1ccc(S(C)(=O)=O)cc1 | 0 | 10 | 6 | 0 | 0 | 0 | 15 | 15 | 0 | 3 | 46 | 17 | 0 | 0 | 0 | 20 | 0 | 0 | 7 | 5 |
| COc1ccc(-c2oc3ncnc(N)c3c2-c2ccc(OC)cc2)cc1 [SB-589132] | 6 | 30 | 53 | 0 | 57 | 0 | 0 | 0 | 24 | 20 | 0 | 0 | 0 | 0 | 0 | 0 | 15 | 36 | 7 | 12 |
| CN1CCC(n2cnc(-c3ccc(F)cc3)c2-c2ccnc(NC3CCNCC3)n2)CC1 [SB-229482] | 28 | 0 | 27 | 16 | 12 | 0 | 0 | 24 | 47 | 0 | 0 | 34 | 0 | 0 | 0 | 0 | 0 | 7 | 28 | 16 |
| COc1ccc(NC(=O)c2ccc(-c3cc(-c4nnc(C)o4)ccc3C)cc2)cc1 [GW595885] | 0 | 0 | 0 | 8 | 7 | 0 | 0 | 0 | 21 | 27 | 13 | 0 | 0 | 0 | 0 | 0 | 2 | 24 | 6 | 0 |
